# Source: PubChem (The Scripps Research Institute Molecular Screening Center)
# FBW7 act: FBW7 E3 ligase activators, primary screen, biochemical, AlphaScreen, human | AlphaScreen FBW7–phospho-cyclin E peptide binding, activator screen | actives 0.13% (n = 650,000) | normalized activity (activation), % at 26.1 µM | F-box/WD repeat-containing protein 7 (Homo sapiens), Q969H0; in the data active = normalized activity above about 1.9%;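 note: purified mutant Fbw7 with reduced substrate affinity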
# Target sequence (Q969H0 whole entry, looked up): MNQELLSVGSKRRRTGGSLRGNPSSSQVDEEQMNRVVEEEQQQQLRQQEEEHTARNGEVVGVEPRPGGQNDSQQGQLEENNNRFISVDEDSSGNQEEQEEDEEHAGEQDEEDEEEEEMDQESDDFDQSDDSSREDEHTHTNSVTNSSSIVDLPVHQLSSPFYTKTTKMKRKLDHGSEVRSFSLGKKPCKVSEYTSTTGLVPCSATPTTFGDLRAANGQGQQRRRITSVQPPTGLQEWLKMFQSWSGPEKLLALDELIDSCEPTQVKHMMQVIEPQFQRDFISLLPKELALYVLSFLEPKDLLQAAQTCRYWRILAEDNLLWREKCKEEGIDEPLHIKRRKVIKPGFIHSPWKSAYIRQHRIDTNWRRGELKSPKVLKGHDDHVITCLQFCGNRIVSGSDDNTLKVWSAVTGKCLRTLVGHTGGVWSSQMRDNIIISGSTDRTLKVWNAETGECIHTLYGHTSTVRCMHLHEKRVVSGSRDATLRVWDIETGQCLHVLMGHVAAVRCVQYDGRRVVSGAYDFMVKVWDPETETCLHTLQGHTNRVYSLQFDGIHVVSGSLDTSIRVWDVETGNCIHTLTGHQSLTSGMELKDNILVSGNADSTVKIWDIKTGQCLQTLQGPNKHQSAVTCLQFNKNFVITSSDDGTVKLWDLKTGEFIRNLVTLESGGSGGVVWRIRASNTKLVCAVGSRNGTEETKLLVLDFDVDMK
# MITF inh: MITF inhibitors, primary screen, biochemical, AlphaScreen, human; actives 0.91% (n = 650,000); AlphaScreen MITF homodimerization, bead proximity signal; inhibition, % at 2.6 µM; AID 1259374, 2018; Microphthalmia-associated transcription factor (Homo sapiens), O75030; in the data active = inhibition above about 50%;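 note: 0% = vehicle wells with protein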
# GPR151 ag: activators of human GPR151, primary screen, cell-based, PathHunter beta-arrestin, luminescence; activation, % at 11.2 µM; G-protein coupled receptor 151 (Homo sapiens), Q8TDV0; PathHunter beta-arrestin GPR151 cells; AID 1508602, 2020; actives 1% (n = 650,000); in the data active = activation above about 4.9%;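 note: 0% = median of compound wells and 100% = cells with positive control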
# TEAD-YAP block: TEAD-YAP interaction inhibition, primary screen, TEAD-YAP interaction inhibitor project, luminescence, HEK-TIYL cells; TEAD-Gal4/YAP UAS-luciferase luminescence; inhibition, % at 9.12 µM; actives 1.4% (n = 640,000); in the data active = inhibition above about 32%;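 note: 0% = median of test compound wells and 100% = reference inhibitor wells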
# An asterisk follows results filed as active. Rows were chosen to be rich in hits. Some 3.5% of all compounds tested hit in one or more screens of this group.
SMILES,FBW7 act,MITF inh,GPR151 ag,TEAD-YAP block
CCCNc1ccc2ncc(-c3cccc(C(C)=O)c3)n2n1,0.1,-15.5,0.1,34.2*
COc1cc(Nc2nc(-c3c(C)noc3C)nc3c2ncn3Cc2ccc(C(F)(F)F)cc2)cc(OC)c1OC,0.3,5.9,2.0,52.2*
c1ccc(-c2nn3cnnc3c3ccccc23)cc1,-0.2,6.3,1.1,-14.9
Cc1ccc(N2C(=O)CC(Sc3nc(-c4ccccc4)ccc3C#N)C2=O)cc1 (centres undefined),0.1,9.7,1.5,-19.3
Cc1ccc(C(c2ccccc2)N2CCN(CCCc3c[nH]c4ccccc34)CC2)cc1 (centres undefined),0.0,15.9,-0.2,6.9
CCc1c(C(=O)NC2CCCc3ccccc32)[nH]c(C)c1C(C)=O (centres undefined),0.0,-7.3,0.1,37.4*
CCc1ccc(NC(=O)c2cnn3ccccc23)cc1,0.0,3.9,-4.5,89.4*
CC(Oc1cccc(Cl)c1)C(=O)Nc1ccc(F)c([N+](=O)[O-])c1 (centres undefined),0.0,9.3,0.1,34.3*
CC1(C)c2ccccc2N(CC(=O)NCc2ccccc2)C12C=Cc1cc([N+](=O)[O-])ccc1O2 (centres undefined),-0.3,3.1,0.0,3.3
Cc1sc2ncnc(NCc3ccncc3)c2c1C,-0.1,1.9,1.0,-0.1
Cc1cc(NC(=O)Cc2ccc(-c3ccccc3)cc2)ccc1N1CCCC1=O,0.0,8.1,1.6,10.9
CCCCOc1ccc(C(=O)N/C(=C/c2ccc([N+](=O)[O-])cc2)C(N)=O)cc1,0.0,1.2,0.2,6.0
O=C(/C=C/c1ccccc1)N1CCc2ccccc21,0.3,5.5,-5.6,65.9*
Cc1ccc2nc(N3CCN(C=O)CC3)nc(-c3ccccc3)c2c1,2.1*,-4.5,-0.3,7.4
O=C(O)COc1ccc(/C=C/c2nc3ccccc3s2)cc1,0.0,-3.2,-7.6,71.6*
Cc1cc(C(=O)CSc2nc3ccccc3[nH]2)c(C)n1C1CC1,0.1,6.7,-0.7,-71.1
c1ccc(COc2ccccc2OCCCCNCCN2CCOCC2)cc1,-0.1,-9.7,0.0,-9.9
O=C(Cn1nnc2ccccc21)N/N=C/c1cc([N+](=O)[O-])ccc1O,-0.3,73.5*,0.0,8.7
CCOCCCNc1ncnc2c1cnn2C,1.9*,-14.5,-0.2,1.5
Oc1ccc(CCNc2ccnc(Nc3ccc(-n4ccnc4)cc3)n2)cc1,-0.2,9.4,3.4,43.4*
COc1cccc(C(=O)NCCCN(C)C)c1,0.0,-3.6,-0.3,-1.6
CCOc1cccc(/C=C2\NC(=S)N(C)C2=O)c1O,2.4*,-13.4,-1.6,-33.2
COc1ccc(C(C)NC(=O)CC23CC4CC(CC(C4)C2)C3)cc1 (centres undefined),0.1,11.1,-1.2,2.9
CC1(C)Cc2ccccc2/C(=C\C(=O)N2CCN(C(=O)/C=C3/NC(C)(C)Cc4ccccc43)CC2)N1,0.0,-3.9,0.8,-1.4
C=CCN1C(=O)/C(=C/c2ccc(OCc3cccc(C(=O)O)c3)cc2)C(=O)NC1=S,-0.2,-2.4,-9.8,78.8*
SMILES,FBW7 act,MITF inh,GPR151 ag,TEAD-YAP block
N#CC(Cl)CNS(=O)(=O)c1ccc(Cl)cc1 (centres undefined),0.0,-1.0,-2.0,47.0*
CC(=O)c1c(C)[nH]c(C(=O)OCC(=O)Nc2cccc(Cl)c2)c1C,0.1,7.1,-0.8,43.9*
CCCCNC(=O)c1ccc(CS(=O)Cc2ccc(Cl)cc2)o1 (centres undefined),-0.1,11.5,0.4,6.4
Cc1ccc2nc(-c3ccc(O)cc3)oc2c1,0.1,1.9,-6.0,97.5*
Cc1ccc2oc(-c3cccc(N)c3C)nc2c1,-0.2,-2.8,-10.3,43.2*
Cc1ccc(N2C(=O)N(CC(=O)Nc3ccccc3C(F)(F)F)C(=O)C2C)cc1 (centres undefined),0.0,-3.2,2.5,-3.6
O=C1CC(c2ccccc2)Sc2nc3ccccc3n21 (centres undefined),0.2,4.6,0.8,-33.2
Cc1ccc(C(=O)CSc2nnc(-c3ccco3)o2)c(C)c1,-0.2,0.6,-1.6,-2.3
O=C(CSc1nc2ccccc2s1)N1CCN(c2ccccc2)CC1,-0.1,-4.6,0.4,8.6
Cc1cc(NCCN(C(C)C)C(C)C)nc(Oc2ccccc2)n1,0.1,-2.2,0.8,63.6*
COc1cc2nc(NCCCN3CCCCC3)n3nc(-c4cccnc4)nc3c2cc1OC,0.3,16.3,2.0,37.4*
Oc1c(C(Nc2nccs2)c2cccnc2)ccc2cccnc12 (centres undefined),-0.4,89.3*,0.6,66.8*
COc1ccc(C2C(=O)N(C3CCCCCC3)CC(=O)N2Cc2ccc3c(c2)OCO3)cc1 (centres undefined),0.3,-5.0,-0.4,-7.7
COc1ccc(C(=O)N2CCN(CCNC(=O)C(=O)NC(C)c3ccccc3)CC2)cc1OC (centres undefined),0.2,-6.5,1.2,4.3
N#CC1=C(SCC(=O)Nc2ccc(Cl)c(Cl)c2)NC(=O)CC1c1ccccc1 (centres undefined),-0.2,-9.4,-1.9,65.9*
Cc1ccc(Cn2cnc3ccccc32)cc1,0.3,18.4,0.5,17.3
COc1ccc(Cn2c(=S)[nH]c3cc(C(=O)NCCSCc4ccccc4)ccc3c2=O)cc1,0.0,-2.4,-0.4,-2.4
CN(C)S(=O)(=O)c1ccc(C(=O)NC(=S)Nc2ccc(-c3nc4ccccc4[nH]3)cc2)cc1,3.9*,-17.4,-1.5,-27.7
CC(=O)Nc1ccc(C(=O)N2CCOCC2)cc1,0.6,13.5,-0.8,6.8
CC(C)NC(=O)C1CC(c2ccc(F)cc2)=NO1 (centres undefined),0.1,16.8,0.2,0.2
C(=N\Nc1nnnn1-c1cccc2ccccc12)/c1ccncc1,0.0,-2.1,0.5,0.9
COc1cc(OC)cc(C(=O)Nc2ccc(-c3nc4ccc(C)cc4s3)cc2)c1,0.1,9.5,-0.1,-2.5
COc1ccc(NC(=O)N(Cc2nnc3n2CCCCC3)c2ccccc2C)cc1,-0.2,-2.8,-0.3,-4.8
Cc1ccc2nc(-c3ccc(SCC(=O)O)nc3)[nH]c2c1,-0.2,-10.4,-1.0,-4.5
Cc1ccc(S(=O)(=O)c2c(O)cc(C)c(NS(=O)(=O)c3ccc(Br)cc3)c2C)cc1,0.0,63.4*,-1.0,1.5
COc1cccc(N2CCN(Cc3ccco3)CC2)c1,-0.2,23.4,-0.9,-5.5
c1cncc(CCNc2ccnc3c(-c4ccc5ccccc5c4)cnn23)c1,0.0,-7.8,-0.2,58.7*
